Screens from PubChem BioAssay.
YjeE inh = qHTS Assay for Inhibitors of YjeE | purified YjeE enzyme, qHTS inhibition assay | Potency, µM | hit rate 0.05% among 71,000 | AID 605, 2007
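Purified YjeE (10 uM) with BODIPY Texas Red-labeled ADP probe (2 uM); compounds pin-transferred, 15 min at room temperature. Binding inhibition read as decreased fluorescence polarization; ADP titration as control.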
Casp1 inh = qHTS Assay for Allosteric/Competitive Inhibitors of Caspase-1; P29466; Caspase-1 enzyme, Ac-WEHD-AFC fluorogenic rate; Potency, µM (top dose mostly 57.5 µM), most hits filed as inhibitors; hit rate 0.03% among 75,000; AID 900, 2007
BRCT inh red = qHTS Assay for Inhibitors of BRCT-Phosphoprotein Interaction (Red Fluorophore); Breast cancer type 1 susceptibility protein (Homo sapiens), P38398; BRCT-phosphopeptide binding, red fluorescence polarization; Potency, µM (top dose mostly 76.9 µM), hits mostly inhibitors; hit rate 0.03% among 75,000
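Fluorescence polarization: 100 nM His-tagged BRCA1 BRCT with 100 nM TAMRA-labelled phospho-BACH1 decapeptide, phosphate buffer pH 7.3 with 150 mM NaCl, DTT, 0.01% Tween 20; 12 min RT. Binding inhibition seen as FP decrease.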
USP2a inh = qHTS Assay for Inhibitors of Ubiquitin-specific Protease USP2a. Ubiquitin carboxyl-terminal hydrolase 2 (Homo sapiens), O75604. USP2a enzymatic assay, qHTS inhibition. Potency, µM (top dose mostly 38.3 µM), actives largely listed as inhibitors. hit rate 0.1% among 60,000. AID 927, 2007; further: nearly all actives have a fitted effect of over 60% in size
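Inhibition is measured in a cell-free coupled assay with 20 nM USP2 core, 20 nM Ub-PLA2 and 20 uM NBD C6-HPC, 2.5 h incubation. Activity normalized to NEM control.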
Caspase-7 inhib = qHTS Assay for Allosteric/Competitive Inhibitors of Caspase-7 | recombinant caspase-7, Ac-DEVD-AFC fluorescence rate | P55210 | hit rate 0.02% among 75,000 | AID 889, 2007 | Potency, µM (series often up to 57.5 µM), usual class: inhibitors; active means well fitted inhibition curve with a large enough effect in the main read-out, with a control signal flat, not every such curve was filed as active; inconclusive means small, poorly fitted or top-dose-only effect, or a change in a side signal
BRCT inh green = qHTS Assay for Inhibitors of BRCT-Phosphoprotein Interaction (Green Fluorophore) | BRCA1 BRCT-phosphopeptide binding, green fluorescence polarization | Potency, µM (series often up to 76.9 µM), most hits filed as inhibitors | hit rate 0.05% among 75,000 | AID 875, 2007
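Fluorescence polarization: His-tagged BRCT (~35 kDa BRCA1 C-terminus, 250 nM) bound to 100 nM fluorescein-labeled phosphorylated 10-aa BACH1 peptide, pH 7.3 phosphate buffer with DTT and Tween 20. Compounds incubated 12 min at room temperature; inhibition read as lowered polarization.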
Numbers stand for hits; n = inactive; u = inconclusive; x = no result given; ! = a repeat was not active; [ ] = remark or other dose. Hits are enriched below; roughly 0.21% of the tested compounds scored in any of these assays. Unless noted, the call rests on the fitted dose curve; in most records, active means well fitted curve in the direction sought with a large enough effect; inconclusive means small, poorly fitted or top-dose-only effect, or another doubt; inactive means no such curve, though single readings can be large; an effect the other way counts as inactive or inconclusive.

SMILES	YjeE inh	Casp1 inh	BRCT inh red	USP2a inh	Caspase-7 inhib	BRCT inh green
Cc1noc(C)c1-c1cc(NC2CCNCC2)ncn1	n	n	n	n	n	n
N#C[C@@H](Cc1ccc(O)c(O)c1)C(=O)N1CCc2ccccc21	n	n	n	n	n	n
Cc1ccc2c(c1)c1c(n2C)C(C(N)=O)CCC1 (stereo not given)	n	n	n	6.31µM	n	n
Cc1cc(C)cc(C(=O)N(C)[C@H](Cc2ccc(-c3ccccc3)cc2)C(=O)N[C@@H](Cc2c[nH]c3ccccc23)C(=O)O)c1	n	n	n	x	31.6µM	n
Cc1nn(-c2ccc(S(=O)(=O)O)cc2)c(O)c1N=Nc1ccc(-c2ccc(N=Nc3ccc4c(S(=O)(=O)O)cc(S(=O)(=O)O)c(N)c4c3O)c(O)c2)cc1O.[Cu].[Cu]	u	n[11.5 µM]	2.51µM	x	n[11.5 µM]	6.31µM
O=C1c2ccccc2-c2onc3ccc(NCCCn4ccnc4)c1c23	25.1µM	n	0.631µM	n	n	0.794µM
COc1ccc(NC(=O)N2CCCC3(CCN(C(=O)c4ccncc4)CC3)C2)cc1	n	n	n	n	n	n
O=C(NCC1CCCO1)c1sc(=S)n2c1[nH]c(=O)c1ccc(C(=O)N3CCCCC3)cc12 (stereo not given)	n	n	n	2µM	n	n
O=C(O)CN(CC(=O)O)Cc1cc2c(-c3ccccc3C(=O)O)c3cc(CN(CC(=O)O)CC(=O)O)c(=O)cc-3oc2cc1O	x	x	0.631µM	n	u	0.126µM
COC(=O)[C@H]1[C@@H]2C[C@H]3c4[nH]c5ccccc5c4CCN3C[C@@H]2CC[C@@H]1O	n	x	x	x	x	x
COC1=C(OC)C(=O)c2ccccc2C1=O	n	n	n	n	n	n
COc1ccc(-c2nc3cnc(N4CCN(C)CC4)nc3n(Cc3cccc(OC)c3)c2=O)cc1	n	x	n	n	u	n
CSc1ncnc2nc[nH]c12	n	u	n	x	n	n
O=c1cnc2cncnc2n1Cc1ccc(F)cc1	n	n	n	n	n	n
COc1cccc2c1C(=O)c1c(O)c3c(c(O)c1C2=O)C[C@@](O)(C(C)=O)C[C@@H]3O[C@H]1C[C@H](N)[C@H](O)[C@H](C)O1	n	n	15.8µM	x	n	n
CCC(=O)[C@]12O[C@@]3(C4C(=O)OCCC41)N(CC)C(C)=C(C(=O)OC)C(c1ccccc1)N3C2=O (stereo not given in full)	x	n[11.5 µM]	n[15.4 µM]	x	n[11.5 µM]	n[15.4 µM]
Cc1cccc(CNc2cc(-c3c(C)noc3C)ncn2)c1	n	n	n	n	n	n
Cc1ccc(C(=O)NC(Cc2c[nH]c3ccccc23)C(=O)O)o1 (stereo not given)	n	n	n	n	n	n
CCc1cc2c(nc1CC)CCN(CC/C(C)=N/O[C@@H](C)CN1CCCCc3nc(C)c(C)cc31)C2	x	n[11.5 µM]	n[15.4 µM]	x	n[11.5 µM]	n[15.4 µM]
O=C1c2ccccc2C(=O)c2c(O)c(O)cc(O)c21	x	n	39.8µM	n	n	n
O=C(CCCCCCCCCCCCC1CCCC1)Nc1ccc(S(=O)(=O)c2ccc(NC(=O)CCCCCCCCCCCCC3CCCC3)cc2)cc1	x	n	n	25.1µM	n	n[3.08 µM]
Cc1cc(C)n(-c2nc(Nc3ccccc3)nc(-n3nc(C)cc3C)n2)n1	n	n	n	12.6µM	n	n
CC(C)[C@H](NC(=O)OC(C)(C)C)[C@@H](O)CC(=O)C(C)(C)C	x	n[11.5 µM]	n[15.4 µM]	x	n[11.5 µM]	n[15.4 µM]
COc1ccc(COC(=O)N/N=C2/C[C@@H](O)[C@@H](O)[C@@H]3[C@@H]4C(=O)N(C(C)(C)C)C(=O)[C@H]4CC[C@@H]23)cc1	x	n[11.5 µM]	n[15.4 µM]	x	n[11.5 µM]	n[15.4 µM]
C=CC(=O)OCCCC	n	n	n	x	n	n
SMILES	YjeE inh	Casp1 inh	BRCT inh red	USP2a inh	Caspase-7 inhib	BRCT inh green
CC(C)c1nc2oc3c(=O)[nH]cnc3c2c2c1CCC2	n	n	n	1.58µM	n	n
CN1[C@H]2CC(OC(=O)[C@H](CO)c3ccccc3)C[C@H]1[C@H]1O[C@H]12 (stereo not given in full)	n	n	n	x	n	n
O=C1c2c(O)ccc(O)c2C(=O)c2c(NCCNCCO)ccc(NCCNCCO)c21	79.4µM!	n	n	n	n	n[3.08 µM]
Cc1ccc2c(c1)c1c3n2CCN[C@H]3CCC1	n	n	n	n	n	n
Cn1c(SCc2cccnc2)nc2cccnc21	n	n	n	5.01µM	n	n
O=C(NC1CCCCC1)c1sc(=S)n2c1[nH]c(=O)c1ccccc12	n	n	n	n	n	n
COc1cc(-c2ccc(N=Nc3ccc4c(S(=O)(=O)O)cc(S(=O)(=O)O)c(N)c4c3O)c(OC)c2)ccc1N=Nc1ccc2c(S(=O)(=O)O)cc(S(=O)(=O)O)c(N)c2c1O	50.1µM	n	u	n	n	39.8µM!
C=CC1=C(C)C2=NC1=CC1=NC(=CC3=NC(=CC4=NC(=C2)C(C)=C4CCC(=O)O)C(CCC(=O)O)=C3C)C(C=C)=C1C.[Zn]	79.4µM	n	31.6µM	x	n	u
O=C(O)CNC(=O)c1ccc(CO)o1	n	n	n	x	n	n
COc1cccc2c1C(=O)c1c(O)c3c(c(O)c1C2=O)C[C@](O)(C(=O)CO)C[C@@H]3O[C@H]1C[C@H](N)[C@@H](O)[C@H](C)O1	n	x	x	x	x	x
O=c1cc(-c2ccccc2)oc2cc(O)c(O)c(O)c12	n	n	n	n	n	n
C[C@@H]1c2cccc(O)c2C(O)=C2C(=O)[C@@]3(O)C(O)=C(C(N)=O)C(=O)[C@@H](N(C)C)[C@@H]3[C@@H](O)[C@@H]21	n	n	n	15.8µM	n	n
CC1CCCCN1Cc1nc2c(c(=O)n(C)c(=O)n2C)n1Cc1c(F)cccc1Cl (stereo not given)	79.4µM	x	u	x	u	0.631µM
COc1ccc(C(=O)N2CCC3(CCCN(C(=O)NC(C)C)C3)CC2)cc1	n	n	n	10µM	n	n
O=C(O)c1cc(O)c2c(c1)[C@H]([C@H]1c3cc(C(=O)O)cc(O)c3C(=O)c3c(O[C@@H]4OC(CO)C(O)C(O)C4O)cccc31)c1cccc(O[C@@H]3OC(CO)C(O)C(O)C3O)c1C2=O (stereo not given in full)	x	25.1µM	6.31µM	12.6µM	10µM	n[3.08 µM]
NS(=O)(=O)c1ccc(NC(=O)CCC2CCCCC2)cc1	n	n	n	x	n	n
C[C@@H]1O[C@@H](n2cc(F)c(=O)[nH]c2=O)[C@H](O)[C@@H]1O	n	n	n	n	n	n
Cc1nc(NCCCn2ccnc2)c2ccccc2n1	n	n	n	n	n	n
COc1ccc2noc3c2c1C(=O)c1ccccc1-3	n	x	n	n	u	3.16µM
